Screening results deposited in PubChem by several laboratories.
Only some compounds are listed: those with a hit (about 28% of all), similar ones and a draw of the others.
D1 mod – D1 CRE-luciferase signal change, two-sided – cell-based, HEK293 D1, dopamine EC30, D1 allosteric modulator project, primary screen; D(1A) dopamine receptor (Homo sapiens), P21728; dopamine EC30 potentiation; actives deviate in either direction; B-score at 10 µM; 58,000 tested, 5.9% active;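 active = luminescence count or its row- and column-corrected plate score outside the 99.7% band of the plate's sample wells, on either side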
CYP2C9 inhib – blockers of cytochrome P450 2C9 activity – biochemical, luminescence, ADME assay, primary screen. P11712. inhibition, % at 5 µM. 96,000 tested, 20% active. CYP2C9 Supersomes, luciferin-H conversion. AID 777, 2007;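 active = blocking of liver enzyme CYP2C9 beyond about 50% at 5 µM, limit read from the data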
Target sequence (P11712 whole entry, looked up): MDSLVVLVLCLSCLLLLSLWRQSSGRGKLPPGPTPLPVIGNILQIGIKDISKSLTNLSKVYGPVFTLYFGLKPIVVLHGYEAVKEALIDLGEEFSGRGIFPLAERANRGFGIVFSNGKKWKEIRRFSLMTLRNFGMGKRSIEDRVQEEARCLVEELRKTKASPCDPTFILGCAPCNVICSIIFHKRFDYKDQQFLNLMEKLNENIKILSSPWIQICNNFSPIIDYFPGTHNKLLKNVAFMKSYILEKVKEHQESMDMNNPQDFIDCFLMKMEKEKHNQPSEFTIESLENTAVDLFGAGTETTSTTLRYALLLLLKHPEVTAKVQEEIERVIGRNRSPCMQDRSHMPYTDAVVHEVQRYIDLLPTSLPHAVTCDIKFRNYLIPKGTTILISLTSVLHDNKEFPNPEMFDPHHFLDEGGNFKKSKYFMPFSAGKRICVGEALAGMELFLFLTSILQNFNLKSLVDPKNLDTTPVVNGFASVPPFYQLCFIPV
CYP2C9 activ – human CYP2C9 activators, primary screen, biochemical, luminescence; recombinant CYP2C9, luciferin-H conversion; hits give high values; factor 1 = untreated enzyme, 0 = blocked; activation factor at 5 µM; 96,000 tested, 1.4% active; AID 1024, 2008;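 active = activation factor of 2 or more for CYP2C9 at a 5 µM dose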;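 also: 0 = sulfaphenazole-blocked wells and 1 = vehicle-only wells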
CYP2C19 inhib – blockers of cytochrome P450 2C19 activity – biochemical, luminescence, ADME assay, primary screen | inhibition, % at 5 µM | P33261 | CYP2C19 Supersomes, luciferin-H EGE luminescence, 30 min | 96,000 tested, 21% active;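 active = CYP2C19 inhibition above a set limit at 5 µM in the primary screen, cut at about 50% in these data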;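 also: plate controls were negative control wells for no effect and 2.5 mM tranylcypromine positive control for full effect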
CYP2C19 act – human CYP2C19 activators, primary screen, biochemical, luminescence; Cytochrome P450 2C19 (Homo sapiens), P33261; recombinant CYP2C19, luciferin-H EGE luminescence; hits give high values; 0 = fully inhibited enzyme, 1 = untreated enzyme; activation factor at 5 µM; AID 1025, 2008; 96,000 tested, under 10 active;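 active = activation factor of at least 2 at 5 µM in the primary screen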;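 also: 0 = wells with 2.5 mM tranylcypromine and 1 = vehicle-only wells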
hDAT+cocaine – changed hDAT dopamine uptake under cocaine IC80, either direction, primary screen, cocaine antagonist project, cell-based, LLC-PK1 hDAT, [14C]-dopamine uptake, MLSMR; 110,000 tested, 1.3% active; AID 449768, 2010; B-score at 10 µM; LLC-PK1 hDAT cells, [14C]-dopamine uptake with cocaine IC80; actives deviate in either direction;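 active = Z score or B-score, a plate-position-corrected score, falls beyond the plate's 99.7% confidence bounds, in either direction; inactive = both scores lie inside the 99.7% bounds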;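 also: scored against the spread of the other compound wells on the same plate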
* marks the source's active call; other numbers are inactive results; · = not tested or not shown.

SMILES | D1 mod | CYP2C9 inhib | CYP2C9 activ | CYP2C19 inhib | CYP2C19 act | hDAT+cocaine
CC(C)CCNC(=O)c1cccc(Cl)c1 | 0.053 | 28 | 0.7 | 58* | 0.4 | 0.59
CN(CC(=O)Nc1ccccn1)S(=O)(=O)c1ccc(Cl)cc1 | · | · | · | · | · | 0.54
CC(C)c1ccc(C2C3CSCC=C3C(C#N)=C(N)C2(C#N)C#N)cc1 (stereo not drawn) | · | 100* | 0 | 67* | 0.3 | 2
CSc1sc(C(=O)NN)c2c1C(O)CCC2 (stereo not drawn) | · | · | · | · | · | 0.18
CC(=O)C1=C(C)Nc2ncnn2C1c1ccccc1OCc1ccccc1 (stereo not drawn) | -0.14 | 24 | 0.8 | 54* | 0.5 | 0.0038
C=CCNC(=O)c1onc(CSc2cc(C)cc(C)c2)c1C(=O)NCC=C | · | · | · | · | · | 0.16
CCSC1=C(C#N)C(c2cccs2)C(C(=O)OC)=C(C)N1 (stereo not drawn) | -1.3 | 91* | 0.1 | 88* | 0.1 | -0.34
CC(C)N(Cc1nc(-c2ccccc2)no1)C(=O)CN1C(=O)c2ccccc2C1=O | -0.09 | · | · | · | · | -0.029
CC1=Nc2ccccc2/C1=C\c1nc(-c2ccc(C(F)(F)F)cc2)oc1O | · | -15 | 1.1 | -5 | 1.1 | 0.058
COc1ccc(C2C3=C(CC(C)(C)CC3=O)Nc3cc4c(cc32)OCO4)cc1 (stereo not drawn) | · | 70* | 0.3 | 32 | 0.7 | 2.5*
CN(Cc1cnn(C)c1)C(=O)C1CCCCC1C(=O)O (stereo not drawn) | · | · | · | · | · | 0.056
CC(OC(=O)CN1C(=O)NC(C)(C)C1=O)C(=O)c1ccccc1 (stereo not drawn) | · | 24 | 0.8 | 60* | 0.4 | -0.013
O=C(NCC(c1cccnc1)N1CCN(c2ccc(F)cc2)CC1)c1ccc(F)cc1 (stereo not drawn) | -1.9 | 77* | 0.2 | 81* | 0.2 | 3.2*
CCN1C=CC(=C2C(=O)c3ccccc3C2=O)C=C1 | -8.8* | 34 | 0.7 | 49 | 0.5 | 0.5
Cc1nc2c(Br)c3nc(C(F)(F)F)[nH]c3c(Br)c2[nH]1 | -0.38 | 27 | 0.7 | 2 | 1 | -0.14
Cn1ccnc1SCC(=O)NC1CC1 | · | 16 | 0.8 | -15 | 1.2 | -0.23
c1cnc(SCCCOc2ccc3ccccc3c2)nc1 | · | 16 | 0.8 | 10 | 0.9 | 0.047
C=C(C)CNC(=S)N/N=C(\C)c1ccc(-n2ccnc2)cc1 | · | 100* | 0 | 100* | 0 | 0.23
Cc1sc2ncnc(Sc3nnnn3-c3ccccc3)c2c1C | -4.8* | 23 | 0.8 | 56* | 0.4 | -0.34
CN=C(NC#N)SCC(=O)c1ccc(Cl)cc1Cl | 1.3 | 96* | 0 | 82* | 0.2 | 1.2
Cc1ccc(-n2c(C)cc(C(=O)CSc3nncs3)c2C)cc1 | · | 90* | 0.1 | 100* | 0 | 0.29
CC(C)n1c2ccccc2c2nc3ccccc3nc21 | 2.4 | 15 | 0.9 | 4 | 1 | -0.029
C=CCOC(=O)C1=C[C@@H](C2CCCCC2)C[C@@H](OCc2ccc(CO)cc2)O1 | · | · | · | · | · | -0.72
CC(=C/c1ccco1)/C=N/N1CCN(c2ccccc2)CC1 | · | 18 | 0.8 | 55* | 0.4 | 0.83
NC(=O)CCn1c(=O)oc2ccccc21 | 0.58 | -13 | 1.1 | -15 | 1.2 | 0.33
COc1cc(-c2nnc(Sc3ccc(C(F)(F)F)cc3[N+](=O)[O-])o2)cc(OC)c1OC | · | 20 | 0.8 | 39 | 0.6 | 0.4
Cc1nnc(SCC(=O)N2CCCCC2)s1 | -0.57 | · | · | · | · | -1
CCOC(=O)C1=C(CNCc2ccc(C)cc2)NC(=O)NC1c1ccc(OC)cc1 (stereo not drawn) | -0.42 | 24 | 0.8 | 22 | 0.8 | 0.73
CC1Cc2ccccc2N1C(=O)COC(=O)c1cccnc1Cl (stereo not drawn) | · | 4 | 1 | 53* | 0.5 | -0.76
